Records with an inconclusive call do not appear. Calls of active or inactive are those of the source. Calls come from the whole dose curve; as a rule, active = well fitted inhibition curve with a large enough effect; inconclusive = small, poorly fitted or top-dose-only effect; inactive = flat fitted curve, though single readings scatter. Bridge positions count the residues as written; N and C are the ends. Square brackets hold non-standard residues; d marks the D form. Peptide text beside a SMILES is read from it. * marks the point of attachment. Ileψ(thiazoline)Cys = CC[C@H](C)[C@H](N)C1=N[C@H](C(=O)*)CS1; d(aIle) = CC[C@H](C)[C@@H](N)C(=O)O; dOrn = NCCC[C@@H](N)C(=O)O
Each compound was assayed on CP286 (assay: qHTS profiling for inhibitors of Plasmodium falciparum proliferation (AID 504749; note: nearly all actives have a fitted effect of over 60% in size;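 for activity, negative = inhibition: 0% = DMSO vehicle and full inhibition = artemisinin control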)). Conditions: P. falciparum in erythrocytes, SYBR Green DNA, 72 h; series mostly up to 12.8 µM; activity, negative = inhibition: at the top concentration.
Summary of the method: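 Readout was DNA-dye fluorescence from lysed cultures, ex 485/em 535 nm. Parasitized red cells had grown 72 h with compound; data scaled between 0.29 uM artemisinin and DMSO wells and corrected using vehicle-only plates.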
Potency is the fitted concentration of half-maximal effect.

activity, negative = inhibition, inactive:
C[C@@H]1C[C@H]2[C@@H]3C[C@H](F)C4=CC(=O)C=C[C@@]4(C)[C@]3(F)[C@H](O)C[C@]2(C)[C@@]1(O)C(=O)CO 0.385%
C[C@H](O)Cn1cnc2c1c(=O)n(C)c(=O)n2C -2.17%
CCCCC[C@H](O)/C=C\[C@@H]1[C@H](O)CC(=O)[C@@H]1CCCCCCC(=O)O 0.642%
CC(=C(CCOP(=O)(O)O)SC(=O)c1ccccc1)N(C=O)Cc1cnc(C)nc1N -0.267%
NC[C@@H]1O[C@@H](O[C@H]2[C@H](O)[C@H](O[C@@H]3O[C@H](CO)[C@@H](O)[C@H](N)[C@@H]3O)[C@@H](N)C[C@H]2N)[C@H](N)C[C@@H]1O -2.56%
CCc1c(C)[nH]c2c1C(=O)[C@H](CN1CCOCC1)CC2 -0.0079%
CC[C@H](C)[C@H](N)C1=N[C@H](C(=O)N[C@@H](CC(C)C)C(=O)N[C@@H](CCC(=O)O)C(=O)N[C@@H](C(=O)N[C@H]2CCCCNC(=O)[C@@H](CC(N)=O)NC(=O)[C@@H](CC(=O)O)NC(=O)[C@@H](Cc3cnc[nH]3)NC(=O)[C@@H](Cc3ccccc3)NC(=O)[C@@H]([C@@H](C)CC)NC(=O)[C@@H](CCCN)NC2=O)[C@@H](C)CC)CS1 ({Ileψ(thiazoline)Cys}-LE[d(aIle)]K[dOrn][d(aIle)][dF][dH][dD][dN]; lactam 4-C) 0.238%
CCOC(=O)O[C@@H](C)OC(=O)[C@@H]1N2C(=O)[C@@H](NC(=O)[C@@H](N)c3ccccc3)[C@H]2SC1(C)C 0.0594%
Cc1ccsc1/C=C\C1=NCCCN1C -5.61%
O=C(O)COCCN1CCN([C@@H](c2ccccc2)c2ccc(Cl)cc2)CC1 -4.46%
C#C[C@]1(O)CC[C@@H]2[C@H]3CCC4=CCCC[C@@H]4[C@@H]3CC[C@@]21C -0.327%
CC1(C)[C@@H](OC(=O)CCC(=O)O)CC[C@@]2(C)[C@H]1CC[C@@]1(C)[C@H]2C(=O)C=C2[C@H]3C[C@](C)(C(=O)O)CC[C@]3(C)CC[C@@]21C -0.118%
C[C@H](CCC(=O)O)[C@H]1CC[C@@H]2[C@@H]3[C@@H](O)C[C@H]4C[C@@H](O)CC[C@@]4(C)[C@H]3CC[C@@]21C -6.13%
CN1CCO[C@H](c2ccccc2)c2ccccc2C1 -28.5%

Potency, active:
O=C(N/N=C\c1ccc([N+](=O)[O-])o1)c1ccc(O)cc1 2.51 µM

From PubChem BioAssay (NCATS)
